Measured values reported in PubChem BioAssay (EPA / NIEHS).
Records with an inconclusive call do not appear. Activity calls are given as the source filed them. The calls were made as follows, unless noted: active = hit-call score of the fitted dose curve at least 0.9, where 1 is the maximum; inactive = score below 0.9.

Assays:
[1] = ACEA_ER_80hr: ACEA Biosciences xCELLigence Real-Time Cell Analysis on Estrogen Receptor Agonism for Proliferation (AID 2282667; active = hit-call score of the fitted dose curve at least 0.9, where 1 is the maximum); conditions: T47D proliferation, impedance (xCELLigence), 80 h
Outline: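 Real-time electrical impedance tracked growth of the human breast line T47D, with the 80 h post-dosing value used. Dosing spanned eight 1:4 steps down from a 100 uM final top concentration, run in duplicate.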

[2] = ATG_CRE_CIS: Attagene CIS-FACTORIAL HepG2 Assay for human cAMP Responsive Element (CRE) binding protein 3 (AID 2282926); conditions: HepG2 CRE cis-reporter, Attagene multiplexed mRNA; actives raise or lower the signal
Outline: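 Human liver HepG2, transient MRTU transfection, 24 h compound exposure. Total RNA → oligo(dT) RT → PCR → 6-FAM primer extension → HpaI cut → CE. Activity called both directions vs DMSO.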

[3] = target: CCAAT/enhancer-binding protein beta (Homo sapiens) (UniProt P17676); experiment: ATG_C_EBP_CIS: Attagene CIS-FACTORIAL HepG2 Assay for human CCAAT/Enhancer Binding Protein (C/EBP) beta (AID 2282927); conditions: HepG2 Attagene cis-factorial transcription factor reporter; actives raise or lower the signal
Outline: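 RT-PCR/capillary electrophoresis fluorescence of reporter mRNA, 24 h post-dose, in HepG2 cells carrying transfected cis-promoter reporter units. Bidirectional curve fitting against DMSO baseline captures gain or loss of signal.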

[4] = ATG_DR4_LXR_CIS: Attagene CIS-FACTORIAL HepG2 Assay for human Liver X Receptor (LXR), DR4 submotif (AID 2282929); conditions: HepG2 Attagene DR4 cis-reporter, mRNA transcription; actives raise or lower the signal
Outline: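 DR4 cis-reporter in HepG2, 24 h exposure. Detection: RT-PCR, 6-FAM labelling, CE fragment analysis. Endpoint fitted bidirectionally, DMSO = baseline.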

[5] = target: Aryl hydrocarbon receptor (Homo sapiens) (UniProt P35869); experiment: ATG_Ahr_CIS: Attagene CIS-FACTORIAL HepG2 Assay for human Aryl Hydrocarbon Receptor (Ahr) (AID 2282930); conditions: HepG2 AhR cis-factorial reporter transcription; actives raise or lower the signal
Outline: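 HepG2 cells transiently transfected with cis-element-driven multiplexed reporter transcription units; endogenous transcription factor activity measured as reporter mRNA 24 h after dosing. RT-PCR, 6-FAM labelling, HpaI digestion, capillary electrophoresis; bidirectional fitting versus DMSO baseline.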

[6] = ATG_AP_1_CIS: Attagene CIS-FACTORIAL HepG2 Assay for human Activator Protein 1 (AP-1) (AID 2282931); conditions: HepG2 Attagene cis-factorial AP-1 reporter mRNA; actives raise or lower the signal
Outline: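 Cis-regulated reporter units transiently expressed in HepG2 report endogenous transcription-factor activity. Signal: reporter mRNA at 24 h, via RT-PCR and fluorescent capillary electrophoresis. Endpoint derived by bidirectional fitting, DMSO as negative control.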

[7] = ATG_AP_2_CIS: Attagene CIS-FACTORIAL HepG2 Assay for human Activator Protein 2 (AP-2) (AID 2282932); conditions: HepG2 AP-2 cis-reporter, Attagene transcription factor profiling; actives raise or lower the signal
Outline: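 Bidirectional curve fitting against DMSO was applied to reporter mRNA signals from HepG2 cells 24 h after dosing. Cis-promoter reporter units, transiently transfected, were read by RT-PCR plus capillary electrophoresis.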

[8] = ATG_BRE_CIS: Attagene CIS-FACTORIAL HepG2 Assay for human Bone Morphogenetic Protein (BMP) Response Element (BRE) (AID 2282933); conditions: HepG2 BMP response element reporter, Attagene transcription factor profiling; actives raise or lower the signal
Outline: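 Fluorescence-labelled reporter cDNA fragments, separated by capillary electrophoresis, gave the signal for this component of a 52-readout multiplex. HepG2 cells were transfected, exposed to chemicals for 24 h, and compared with DMSO using bidirectional fitting.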

[9] = target: Retinoic acid receptor alpha (Homo sapiens) (UniProt P10276); experiment: ATG_DR5_RAR_CIS: Attagene CIS-FACTORIAL HepG2 Assay for human Retinoic Acid Receptor Alpha (RARE), DR5 submotif (AID 2282934); conditions: HepG2 Attagene cis-factorial RARE DR5 reporter, mRNA; actives raise or lower the signal
Outline: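 HepG2 cells transiently transfected with multiplexed reporter units under cis (DR5 RARE) promoters, so endogenous transcription factor activity is measured. After 24 h compound exposure, reporter mRNA is quantified by RT-PCR with fluorescent labelling and capillary electrophoresis; bidirectional fitting versus DMSO.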

[10] = target: Transcription factor E2F1 (Homo sapiens) (UniProt Q01094); experiment: ATG_E2F_CIS: Attagene CIS-FACTORIAL HepG2 Assay for human E2F Transcription Factor 1 (AID 2282935); conditions: HepG2 Attagene cis-reporter, E2F reporter RNA transcripts; actives raise or lower the signal
Outline: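 Multiplexed cis-reporter assay: HepG2, transient transfection, 24 h dosing, mRNA quantitation by labeled RT-PCR and CE.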

[11] = ATG_E_Box_CIS: Attagene CIS-FACTORIAL HepG2 Assay for human Enhancer Box (E-box) (AID 2282936); conditions: HepG2 E-box cis-reporter transcription, actives raise or lower the signal
Outline: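 Multiplexed CIS reporter system in transiently transfected HepG2 cells measures native transcription factor activity. Reporter RNA after 24 h exposure is profiled by RT-PCR-capillary electrophoresis.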

[12] = ATG_M_61_CIS: Attagene CIS-FACTORIAL HepG2 Assay for M61 Transcription Factor (Internal Marker) (AID 2282937); conditions: HepG2 Attagene CIS-FACTORIAL M61 internal marker reporter; actives raise or lower the signal
Outline: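 Background-control endpoint: HepG2 cells with cis-regulated reporter constructs, 24 h exposure, reporter mRNA detected via fluorescent primer extension and capillary electrophoresis; values from bidirectional fitting with DMSO baseline.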

[13] = ATG_EGR_CIS: Attagene CIS-FACTORIAL HepG2 Assay for human Early Growth Response 1 (EGR1) (AID 2282938); conditions: HepG2 Attagene CIS-FACTORIAL EGR reporter mRNA; actives raise or lower the signal
Outline: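 Endpoint derived by bidirectional fitting versus DMSO vehicle. Method: cis-promoter reporter units transfected into HepG2, 24 h dosing, RNA isolation, RT-PCR with 6-FAM primer extension and HpaI digestion, then capillary electrophoresis fluorescence detection.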

[14] = ATG_M_19_CIS: Attagene CIS-FACTORIAL HepG2 Assay for M19 Transcription Factor (Internal Marker) (AID 2282939); conditions: HepG2 Attagene CIS-FACTORIAL M19 internal marker reporter; actives raise or lower the signal
Outline: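 HepG2, MRTU transient transfection, 24 h dosing. Total RNA → RT-PCR → 6-FAM primer extension → HpaI digest → CE fluorescence. Bidirectional curve fit, DMSO negative control.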

[15] = ATG_Ets_CIS: Attagene CIS-FACTORIAL HepG2 Assay for human Erythroblast Transformation Specific (ETS) (AID 2282941); conditions: HepG2 ETS cis-reporter transcription, actives raise or lower the signal
Outline: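 After transient cis-reporter transfection, HepG2 cells receive test chemical for 24 h. Reporter mRNA levels, measured by RT-PCR and capillary electrophoresis fluorescence, are analysed bidirectionally relative to the DMSO baseline.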

[16] = target: Hepatocyte nuclear factor 3-beta (Homo sapiens) (UniProt Q9Y261); experiment: ATG_FoxA2_CIS: Attagene CIS-FACTORIAL HepG2 Assay for human Forkhead box A2 (FOXA2) (AID 2282942); conditions: HepG2 cis-reporter transcription factor activity, 24 h; actives raise or lower the signal
Outline: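 Measured: reporter mRNA induction or loss in HepG2 transiently carrying multiple cis-regulated reporter units, 24 h after dosing. Quantified by RT-PCR plus capillary electrophoresis, normalised to DMSO.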

[17] = ATG_FoxO_CIS: Attagene CIS-FACTORIAL HepG2 Assay for human Forkhead box O (FoxO) (AID 2282943); conditions: HepG2 Attagene cis-reporter, FoxO element, mRNA; actives raise or lower the signal
Outline: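 HepG2 cells transiently transfected with cis-promoter-driven multiple reporter transcription units; 24 h after chemical dosing, reporter mRNA quantified by RT-PCR, fluorescent primer extension, HpaI digestion and capillary electrophoresis. Bidirectional fitting versus DMSO baseline.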

[18] = ATG_GATA_CIS: Attagene CIS-FACTORIAL HepG2 Assay for human GATA Binding Protein (AID 2282944); conditions: HepG2 GATA cis-element reporter, Attagene multiplex mRNA; actives raise or lower the signal
Outline: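 Cells: HepG2, transiently transfected with cis-regulated reporter transcription units. Exposure: 24 h. Detection: RT-PCR plus capillary electrophoresis of FAM-labeled fragments. Analysis: bidirectional, DMSO as baseline.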

[19] = ATG_ERE_CIS: Attagene CIS-FACTORIAL HepG2 Assay for Estrogen Response Element (ERE) (AID 2282940); conditions: HepG2 ERE cis-reporter, Attagene RNA transcript; actives raise or lower the signal
Outline: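 After a 24 h chemical treatment, RNA from reporter-transfected HepG2 cells is reverse-transcribed, PCR-amplified and fluorescently labelled. Fragments separated by capillary electrophoresis give reporter signal; DMSO serves as negative control.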

Sequence of Aryl hydrocarbon receptor (Homo sapiens) (P35869 whole entry, looked up): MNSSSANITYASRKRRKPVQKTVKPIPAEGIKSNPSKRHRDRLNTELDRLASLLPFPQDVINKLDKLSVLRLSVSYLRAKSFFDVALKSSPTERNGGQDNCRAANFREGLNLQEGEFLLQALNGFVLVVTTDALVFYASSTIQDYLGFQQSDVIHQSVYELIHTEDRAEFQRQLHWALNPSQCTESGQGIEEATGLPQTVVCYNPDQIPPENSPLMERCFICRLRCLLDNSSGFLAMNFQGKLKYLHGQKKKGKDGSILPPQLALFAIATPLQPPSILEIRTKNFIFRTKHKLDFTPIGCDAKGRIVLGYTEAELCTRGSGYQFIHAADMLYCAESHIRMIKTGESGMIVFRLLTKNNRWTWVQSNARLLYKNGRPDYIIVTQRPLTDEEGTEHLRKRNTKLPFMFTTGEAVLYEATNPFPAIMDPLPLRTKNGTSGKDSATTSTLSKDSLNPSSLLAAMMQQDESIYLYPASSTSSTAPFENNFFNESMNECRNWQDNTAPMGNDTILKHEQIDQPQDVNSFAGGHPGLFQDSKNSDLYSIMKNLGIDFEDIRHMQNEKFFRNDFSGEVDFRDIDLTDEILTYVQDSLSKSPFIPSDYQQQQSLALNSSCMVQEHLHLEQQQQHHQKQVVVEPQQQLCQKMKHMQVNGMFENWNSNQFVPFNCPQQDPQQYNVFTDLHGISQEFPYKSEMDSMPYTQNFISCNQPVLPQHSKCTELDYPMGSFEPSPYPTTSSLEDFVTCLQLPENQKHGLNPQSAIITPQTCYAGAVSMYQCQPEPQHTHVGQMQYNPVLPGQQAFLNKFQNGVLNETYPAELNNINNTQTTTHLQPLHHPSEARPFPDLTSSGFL
Sequence of Retinoic acid receptor alpha (Homo sapiens) (P10276 whole entry, looked up): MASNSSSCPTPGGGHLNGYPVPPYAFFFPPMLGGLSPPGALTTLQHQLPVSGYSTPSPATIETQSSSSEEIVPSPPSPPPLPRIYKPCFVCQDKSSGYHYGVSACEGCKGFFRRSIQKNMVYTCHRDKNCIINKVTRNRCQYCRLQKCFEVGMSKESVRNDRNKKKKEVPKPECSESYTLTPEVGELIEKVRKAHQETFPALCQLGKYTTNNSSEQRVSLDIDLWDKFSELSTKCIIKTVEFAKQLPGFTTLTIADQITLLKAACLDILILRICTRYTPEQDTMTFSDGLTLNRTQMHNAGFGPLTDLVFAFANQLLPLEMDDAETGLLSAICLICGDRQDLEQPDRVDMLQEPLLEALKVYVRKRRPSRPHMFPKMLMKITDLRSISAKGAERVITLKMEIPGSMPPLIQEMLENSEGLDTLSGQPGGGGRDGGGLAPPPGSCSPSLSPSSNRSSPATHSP
Sequence of Hepatocyte nuclear factor 3-beta (Homo sapiens) (Q9Y261 whole entry, looked up): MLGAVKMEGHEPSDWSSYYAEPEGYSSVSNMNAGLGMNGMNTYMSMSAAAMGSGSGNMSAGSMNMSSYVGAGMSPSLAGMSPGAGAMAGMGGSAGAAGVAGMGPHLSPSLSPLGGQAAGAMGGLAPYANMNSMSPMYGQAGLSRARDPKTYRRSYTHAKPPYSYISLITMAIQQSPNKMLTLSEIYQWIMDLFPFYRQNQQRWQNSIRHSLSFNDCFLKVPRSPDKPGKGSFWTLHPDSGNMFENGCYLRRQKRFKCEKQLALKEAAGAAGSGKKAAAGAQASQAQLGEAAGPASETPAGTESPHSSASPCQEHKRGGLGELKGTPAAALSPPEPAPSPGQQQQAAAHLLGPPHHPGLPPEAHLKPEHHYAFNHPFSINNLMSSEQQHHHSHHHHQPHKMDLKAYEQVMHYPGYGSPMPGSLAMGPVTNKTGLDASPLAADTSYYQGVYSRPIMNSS
Sequence of Transcription factor E2F1 (Homo sapiens) (Q01094 whole entry, looked up): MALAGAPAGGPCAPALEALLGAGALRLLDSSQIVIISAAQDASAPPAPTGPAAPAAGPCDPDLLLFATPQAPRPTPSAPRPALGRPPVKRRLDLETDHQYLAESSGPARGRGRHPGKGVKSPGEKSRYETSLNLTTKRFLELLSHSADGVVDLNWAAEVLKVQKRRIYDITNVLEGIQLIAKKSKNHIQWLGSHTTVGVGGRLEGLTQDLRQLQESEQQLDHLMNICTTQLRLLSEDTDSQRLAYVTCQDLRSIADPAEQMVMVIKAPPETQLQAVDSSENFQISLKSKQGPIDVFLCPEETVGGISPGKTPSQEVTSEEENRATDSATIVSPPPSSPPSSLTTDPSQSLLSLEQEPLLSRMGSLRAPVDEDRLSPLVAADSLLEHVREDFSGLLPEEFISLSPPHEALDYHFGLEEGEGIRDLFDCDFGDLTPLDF
Sequence of CCAAT/enhancer-binding protein beta (Homo sapiens) (P17676 whole entry, looked up): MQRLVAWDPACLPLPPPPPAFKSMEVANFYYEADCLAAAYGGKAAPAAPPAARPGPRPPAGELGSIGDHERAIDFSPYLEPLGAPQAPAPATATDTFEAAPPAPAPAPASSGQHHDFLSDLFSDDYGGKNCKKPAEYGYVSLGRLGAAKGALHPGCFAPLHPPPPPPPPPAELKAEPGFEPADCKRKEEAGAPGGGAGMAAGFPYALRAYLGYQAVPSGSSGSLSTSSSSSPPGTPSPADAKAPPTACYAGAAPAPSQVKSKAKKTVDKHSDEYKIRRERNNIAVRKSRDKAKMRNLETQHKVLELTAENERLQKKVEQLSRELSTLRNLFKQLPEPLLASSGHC

Row | SMILES | outcome [1] | outcome [2] | outcome [3] | outcome [4] | outcome [5] | outcome [6] | outcome [7] | AC50 [8] | outcome [9] | outcome [10] | outcome [11] | outcome [12] | outcome [13] | outcome [14] | outcome [15] | outcome [16] | outcome [17] | outcome [18] | outcome [8] | outcome [19]
1 | CCCCCCCCCCCCC[N+](C)(C)Cc1ccccc1 | inactive | inactive | inactive | inactive | inactive | inactive | inactive | 5.63 µM (active) | inactive | inactive | inactive | inactive | inactive | inactive | inactive | inactive | inactive | inactive |  | 
2 | CCc1cccc(C)c1N(C(=O)C(=O)O)C(C)COC (configuration not stated) | inactive | inactive | inactive | inactive |  | inactive | inactive |  | inactive | inactive | inactive | inactive | inactive | inactive | inactive | inactive | inactive | inactive | inactive | inactive
3 | CCCCCCCC/C=C\CCCCCCCC(=O)N(C)CC(=O)O | inactive | inactive | inactive | inactive | inactive | inactive | inactive |  | inactive | inactive | inactive | inactive | inactive | inactive | inactive | inactive | inactive | inactive | inactive | inactive
4 | CCCCCC/C=C/CCCCCCCC(=O)O | inactive | inactive | inactive | inactive | inactive | inactive | inactive |  | inactive | inactive | inactive | inactive | inactive | inactive | inactive | inactive | inactive | inactive | inactive | inactive
5 | CCCCOC(=O)[C@H](C)O | inactive | inactive | inactive |  |  | inactive | inactive |  | inactive | inactive | inactive | inactive | inactive | inactive | inactive | inactive | inactive | inactive | inactive | inactive
6 | NC(=O)C(F)(F)C(F)(F)C(F)(F)C(F)(F)C(N)=O | inactive | inactive | inactive | inactive |  | inactive | inactive |  | inactive | inactive | inactive | inactive | inactive | inactive | inactive | inactive | inactive | inactive | inactive | inactive
7 | CC1CCCCC1 | inactive | inactive | inactive | inactive | inactive | inactive | inactive |  | inactive | inactive | inactive | inactive | inactive | inactive | inactive |  | inactive | inactive | inactive | inactive
